Reference: PubChem BioAssay (NCATS)

assay: qHTS drug screen for cell cycle checkpoint inhibitors in PARPi-resistant BRCA-mutant ovarian cancer cell lines. (AID 1963452); details: PEO1/OlaR viability, CellTiter-Glo luminescence, 96 h; measured here: PEO1 parental Z-AUC; stronger effect = lower value
Procedure, shortened: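 PEO1, PEO4 and PEO1/OlaR ovarian cancer cells, 600 per well, exposed 96 h at 37C to a dilution series. Viability read by CellTiter-Glo luminescence, normalized to DMSO and empty wells; activity summarized as Z-AUC.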

SMILES | Z-AUC
O=S(=O)(NCCNC/C=C/c1ccc(Br)cc1)c1cccc2cnccc12 | 1.26
CC(C)=CCC/C(C)=C/CC/C(C)=C/CSc1ccccc1C(=O)O | 0.837
CN1CCN(c2nc(C3=C(c4c[nH]c5ccccc45)C(=O)NC3=O)c3ccccc3n2)CC1 | 0.875
CN(C)Cc1cccc(N=C(c2ccccc2)c2c(O)[nH]c3cc(C(N)=O)ccc23)c1 | 0.627
Cc1ccc(Nc2ncc3c(n2)N(C)C(=O)N(c2cc(NC(=O)c4cccc(C(F)(F)F)c4)ccc2C)C3)cn1 | -2.2
CCCCCCCCCCCCCCCCOCCCOP(=O)(O)COC(CO)Cn1ccc(N)nc1=O (stereo not given) | -0.362
COc1ccc(-c2oc3ncnc(N)c3c2-c2ccc(NC(=O)Nc3cc(C(F)(F)F)ccc3F)cc2)cc1 | 0.865
COC1(c2sc3c(N4CCOCC4)nc(-c4cnc(N)nc4)nc3c2C)COC1 | -1.58
CNC(=O)c1c(C)oc2cc(Oc3ncnc4cc(OC)c(OC)cc34)ccc12 | -0.16
COCc1c(-c2ccc(NC(=O)Nc3cc(C(F)(F)F)ccc3F)c(F)c2)c2c(N)ncnn2c1CN1CCOCC1 | -1.33
NC1CCCN(c2c(/C=C3\SC(=O)NC3=O)cccc2-c2ccccc2)C1 (stereo not given) | -0.352
Cn1cc(-c2cc(Oc3cc(F)c(NC(=O)C4(C(=O)Nc5ccccc5)CC4)cc3F)ccn2)cn1 | -0.238
COc1cc(OC)cc(N(CCNC(C)C)c2ccc3ncc(-c4cnn(C)c4)nc3c2)c1 | -0.0954
O=C(NOCCO)c1cc(CN2OCCCC2=O)c(F)c(F)c1Nc1ccc(I)cc1F | -0.961
Cc1c[nH]c(/C=C2\C(=O)Nc3ccccc32)c1CCC(=O)O | 1.05

same assay, conditions: PEO1/OlaR viability, CellTiter-Glo luminescence, 96 h; measured here: PEO4 Z-AUC; stronger effect = lower value

SMILES | Z-AUC
O=S(=O)(NCCNC/C=C/c1ccc(Br)cc1)c1cccc2cnccc12 | 0.757
CC(C)=CCC/C(C)=C/CC/C(C)=C/CSc1ccccc1C(=O)O | 0.897
CN1CCN(c2nc(C3=C(c4c[nH]c5ccccc45)C(=O)NC3=O)c3ccccc3n2)CC1 | 0.634
CN(C)Cc1cccc(N=C(c2ccccc2)c2c(O)[nH]c3cc(C(N)=O)ccc23)c1 | -0.143
Cc1ccc(Nc2ncc3c(n2)N(C)C(=O)N(c2cc(NC(=O)c4cccc(C(F)(F)F)c4)ccc2C)C3)cn1 | -1.4
CCCCCCCCCCCCCCCCOCCCOP(=O)(O)COC(CO)Cn1ccc(N)nc1=O (stereo not given) | -0.397
COc1ccc(-c2oc3ncnc(N)c3c2-c2ccc(NC(=O)Nc3cc(C(F)(F)F)ccc3F)cc2)cc1 | 0.712
COC1(c2sc3c(N4CCOCC4)nc(-c4cnc(N)nc4)nc3c2C)COC1 | -1.08
CNC(=O)c1c(C)oc2cc(Oc3ncnc4cc(OC)c(OC)cc34)ccc12 | -0.205
COCc1c(-c2ccc(NC(=O)Nc3cc(C(F)(F)F)ccc3F)c(F)c2)c2c(N)ncnn2c1CN1CCOCC1 | -1.61
NC1CCCN(c2c(/C=C3\SC(=O)NC3=O)cccc2-c2ccccc2)C1 (stereo not given) | -1.12
Cn1cc(-c2cc(Oc3cc(F)c(NC(=O)C4(C(=O)Nc5ccccc5)CC4)cc3F)ccn2)cn1 | 0.178
COc1cc(OC)cc(N(CCNC(C)C)c2ccc3ncc(-c4cnn(C)c4)nc3c2)c1 | -0.145
O=C(NOCCO)c1cc(CN2OCCCC2=O)c(F)c(F)c1Nc1ccc(I)cc1F | -1.01
Cc1c[nH]c(/C=C2\C(=O)Nc3ccccc32)c1CCC(=O)O | 1.31
